Consider seven compounds from PubChem BioAssay (EPA / NIEHS).

Records with an inconclusive call do not appear. Active and inactive are the calls of the source. Rule for the calls, unless noted: active = hit-call score of the fitted dose curve at least 0.9, where 1 is the maximum; inactive = score below 0.9.

Experiment [1] concerns the target human Peroxisome Proliferator-activated Receptor alpha (PPARa), PPARA (gene 5465) (UniProt Q07869). Nature of the experiment: ATG_PPARa_TRANS: Attagene TRANS-FACTORIAL HepG2 Assay for human Peroxisome Proliferator-activated Receptor alpha (PPARa) (AID 2283001; active = hit-call score of the fitted dose curve at least 0.9, where 1 is the maximum). In outline: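 Read-out is fluorescence of reporter cDNA fragments resolved by capillary electrophoresis after RT-PCR. Human HepG2 liver cells carried transfected PPARa-Gal4 chimera and GAL4-UAS reporter units, treated 24 h; activity scored as increase over DMSO.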

The target in experiment [2] is human Peroxisome Proliferator-activated Receptor delta (PPARd), PPARD (gene 5467) (UniProt Q03181). In words: ATG_PPARd_TRANS: Attagene TRANS-FACTORIAL HepG2 Assay for human Peroxisome Proliferator-activated Receptor delta (PPARd) (AID 2283002; active = hit-call score of the fitted dose curve at least 0.9, where 1 is the maximum). An outline of the steps: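 Read-out is induced reporter mRNA, quantified by RT-PCR with fluorescent labelling and capillary electrophoresis after 24 h dosing. Cells are HepG2 transiently carrying multiple GAL4-UAS reporter units driven by exogenous NR-GAL4 chimeras; DMSO serves as baseline.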
Sequence of human Peroxisome Proliferator-activated Receptor delta (PPARd), PPARD (gene 5467) (Q03181 whole entry, looked up, the tested form may be a part): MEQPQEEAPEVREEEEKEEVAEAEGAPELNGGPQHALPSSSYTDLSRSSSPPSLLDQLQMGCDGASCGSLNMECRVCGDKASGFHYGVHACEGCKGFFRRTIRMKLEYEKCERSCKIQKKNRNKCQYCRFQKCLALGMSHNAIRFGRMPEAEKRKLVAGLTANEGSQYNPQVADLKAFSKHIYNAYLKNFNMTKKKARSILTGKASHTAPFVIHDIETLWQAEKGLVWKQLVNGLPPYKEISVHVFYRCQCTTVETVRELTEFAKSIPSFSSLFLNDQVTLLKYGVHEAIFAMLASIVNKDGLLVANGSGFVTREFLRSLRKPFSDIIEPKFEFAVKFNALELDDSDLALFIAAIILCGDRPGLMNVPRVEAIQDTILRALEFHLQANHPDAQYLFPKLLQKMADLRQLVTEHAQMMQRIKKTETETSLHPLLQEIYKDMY

Read-out in experiment [3]: Intercellular Adhesion Molecule 1 (ICAM1), ICAM1 (gene 3383)
Nature of the experiment: BSK_3C_ICAM1: BioMAP Diversity Plus: 3C Assay for Intercellular Adhesion Molecule 1 (ICAM1) Biomarker Activity (AID 2283003). The conditions noted are these: primary human endothelial cells (HUVEC); actives raise or lower the signal. In outline: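 ICAM-1 levels measured by ELISA after HUVEC cultures in the 3C system had been dosed for 24 h. Gain or loss of signal relative to DMSO was fitted in both directions.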

In experiment [4] the target is Retinoic acid receptor alpha (Homo sapiens) (UniProt P10276). In words: ATG_RARa_TRANS: Attagene TRANS-FACTORIAL HepG2 Assay for human Retinoic Acid Receptor alpha (RARa) (AID 2283005; active = hit-call score of the fitted dose curve at least 0.9, where 1 is the maximum). An outline of the steps: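 Reporter transcripts, measured by RT-PCR with fluorescent labeling and capillary electrophoresis after 24 h dosing, reflect activity of an exogenous human RARa–GAL4 fusion in transiently transfected HepG2. Fitted for increase relative to DMSO.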
Sequence of Retinoic acid receptor alpha (Homo sapiens) (P10276 whole entry, looked up, the tested form may be a part): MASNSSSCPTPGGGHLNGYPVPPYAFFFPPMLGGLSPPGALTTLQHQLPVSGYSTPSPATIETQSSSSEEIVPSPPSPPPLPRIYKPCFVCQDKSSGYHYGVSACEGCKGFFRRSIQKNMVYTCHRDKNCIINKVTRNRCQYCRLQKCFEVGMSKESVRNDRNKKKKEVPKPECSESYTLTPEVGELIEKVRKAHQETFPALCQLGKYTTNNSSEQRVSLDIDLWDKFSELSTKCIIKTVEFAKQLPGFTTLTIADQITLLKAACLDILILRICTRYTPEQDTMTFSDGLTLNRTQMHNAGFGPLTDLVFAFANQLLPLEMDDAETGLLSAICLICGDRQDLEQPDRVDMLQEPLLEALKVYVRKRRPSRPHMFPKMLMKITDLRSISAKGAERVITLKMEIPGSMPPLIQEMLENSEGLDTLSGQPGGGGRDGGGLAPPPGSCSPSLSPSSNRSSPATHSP

Experiment [5] in a line: BSK_3C_Proliferation: Cell Proliferation Assessment in the BioMAP Diversity Plus: 3C Assay (AID 2283006).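 For AC50: potency may reflect either rise or fall in cell number versus DMSO.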 Conditions: primary human endothelial cells (HUVEC). An outline of the steps: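 Read-out is total protein by SRB absorbance at 560 nm, taken as a proxy for relative cell number. Primary human umbilical vein endothelium cultured below confluence was dosed for 48 h, TCA-fixed and SRB-stained; curves were fitted bidirectionally versus DMSO.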

Experiment [6] addresses Peroxisome proliferator-activated receptor gamma (Homo sapiens) (UniProt P37231). In words: ATG_PPARg_TRANS: Attagene TRANS-FACTORIAL HepG2 Assay for human Peroxisome Proliferator-activated Receptor-gamma (PPARg) (AID 2283007; active = hit-call score of the fitted dose curve at least 0.9, where 1 is the maximum). In outline:
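Multiplexed reporter transcription units in HepG2, 24 h dosing, reporter transcripts quantified by fluorescent RT-PCR and capillary electrophoresis. Increase over DMSO scored.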

Experiment [7] deals with Nuclear receptor subfamily 1 group I member 2 (Homo sapiens) (UniProt O75469). In words: ATG_PXR_TRANS: Attagene TRANS-FACTORIAL HepG2 Assay for human Pregnane X Receptor (PXR) (AID 2283008; active = hit-call score of the fitted dose curve at least 0.9, where 1 is the maximum). In outline:
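Measures mRNA induction of a GAL4-UAS-driven reporter in human HepG2 cells transiently expressing PXR fused to Gal4, following 24 h treatment. DMSO served as negative control and baseline.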

The target of experiment [8] is human Retinoic Acid Receptor gamma (RARg), RARG (gene 5916) (UniProt P13631). In words: ATG_RARg_TRANS: Attagene TRANS-FACTORIAL HepG2 Assay for human Retinoic Acid Receptor gamma (RARg) (AID 2283009; active = hit-call score of the fitted dose curve at least 0.9, where 1 is the maximum). An outline of the steps: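 Transient transfection of HepG2 with multi-reporter constructs, then 24 h chemical treatment. Total RNA isolated, reverse-transcribed, PCR-amplified, fluorescently labelled and resolved by capillary electrophoresis; activity scored as mRNA induction versus DMSO.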
Sequence of human Retinoic Acid Receptor gamma (RARg), RARG (gene 5916) (P13631 whole entry, looked up): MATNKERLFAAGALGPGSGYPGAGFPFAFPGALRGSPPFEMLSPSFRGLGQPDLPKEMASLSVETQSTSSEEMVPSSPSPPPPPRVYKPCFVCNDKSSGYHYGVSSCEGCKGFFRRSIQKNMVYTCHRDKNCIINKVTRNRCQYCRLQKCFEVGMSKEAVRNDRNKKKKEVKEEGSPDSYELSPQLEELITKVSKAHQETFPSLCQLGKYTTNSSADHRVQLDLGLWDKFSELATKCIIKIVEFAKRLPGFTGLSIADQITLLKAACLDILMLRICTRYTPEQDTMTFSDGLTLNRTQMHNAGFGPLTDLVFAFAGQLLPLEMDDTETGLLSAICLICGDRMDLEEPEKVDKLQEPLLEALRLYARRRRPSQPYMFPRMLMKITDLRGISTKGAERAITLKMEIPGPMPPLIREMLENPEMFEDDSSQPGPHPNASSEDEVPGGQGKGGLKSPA

Experiment [9] addresses Retinoic acid receptor RXR-alpha (Homo sapiens) (UniProt P19793). Nature of the experiment: ATG_RXRa_TRANS: Attagene TRANS-FACTORIAL HepG2 Assay for human Retinoid X Receptor alpha (RXRa) (AID 2283012; active = hit-call score of the fitted dose curve at least 0.9, where 1 is the maximum). In outline:
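Transient transfection of human HepG2 with multiple GAL4-UAS reporter constructs; 24 h compound exposure; total RNA isolated, reverse-transcribed, PCR-amplified, 6-FAM labelled, HpaI-cut, resolved by capillary electrophoresis. Positive-direction fit versus DMSO.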

The target in experiment [10] is human Retinoid X Receptor beta (RXRb), RXRB (gene 6257) (UniProt P28702). Nature of the experiment: ATG_RXRb_TRANS: Attagene TRANS-FACTORIAL HepG2 Assay for human Retinoid X Receptor beta (RXRb) (AID 2283013; active = hit-call score of the fitted dose curve at least 0.9, where 1 is the maximum). In outline:
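Transfect HepG2 with GAL4-UAS multi-reporter constructs (chimeric NR-Gal4, TRANS format); dose compound 24 h; isolate RNA, RT-PCR, FAM primer extension, HpaI digest; quantify by capillary electrophoresis; positive direction vs DMSO.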

Read-out in experiment [11]: E-selectin (Homo sapiens) (UniProt P16581)
Nature of the experiment: BSK_3C_Eselectin: BioMAP Diversity Plus: 3C Assay for Eselectin Biomarker Activity (AID 2283015).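 Note: cell surface E-selectin protein quantified by ELISA 24 h after dosing.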 The conditions noted are these: primary human endothelial cells (HUVEC); actives raise or lower the signal. In outline:
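Human vascular endothelium from umbilical vein is exposed to test chemicals for 24 h. E-selectin levels are read by ELISA and compared with DMSO controls.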

Read-out in experiment [12]: Interleukin-1 alpha (IL1a), IL1A (gene 3552)
Nature of the experiment: BSK_BE3C_IL1a: BioMAP Diversity Plus: BE3C Assay for Interleukin-1 alpha (IL1a) Biomarker Activity (AID 2283016). The conditions noted are these: primary human bronchial epithelial cells; actives raise or lower the signal. An outline of the steps:
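BE3C primary human bronchial epithelium; cpd 24 h; IL-1a by ELISA; bidirectional fit vs DMSO; parallel SRB (0.1% SRB, 10% TCA fix, 560 nm) for cytotoxicity.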

Read-out in experiment [13]: Monocyte Chemoattractant Protein-1 (MCP1), CCL2 (gene 6347)
Nature of the experiment: BSK_3C_MCP1: BioMAP Diversity Plus: 3C Assay for Monocyte Chemoattractant Protein-1 (MCP1) Biomarker Activity (AID 2283017). The conditions noted are these: primary human endothelial cells (HUVEC); actives raise or lower the signal. In outline: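 Endothelial cells from human umbilical vein are dosed with chemical, cultured 24 h, then assayed for MCP-1 by ELISA; both increases and decreases are modelled against DMSO controls.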

Read-out in experiment [14]: Interleukin-8 (IL8), CXCL8 (gene 3576)
Nature of the experiment: BSK_3C_IL8: BioMAP Diversity Plus: 3C Assay for Interleukin-8 (IL8) Biomarker Activity (AID 2283020). Conditions: primary human endothelial cells (HUVEC); actives raise or lower the signal. An outline of the steps:
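ELISA read-out of IL-8 from human umbilical vein endothelium, measured 24 h after chemical dosing. Activity is expressed relative to DMSO negative control, with both increases and decreases fitted.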

The nature of experiment [15]: BSK_4H_Eotaxin3: BioMAP Diversity Plus: 4H Assay for Eotaxin 3 Biomarker Activity (AID 2283000).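 For outcome: CCL26 protein level quantified by ELISA in parallel with SRB cytotoxicity check.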 The conditions noted are these: primary human endothelial cells (HUVEC); actives raise or lower the signal. An outline of the steps: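 Endothelial primary cells (human umbilical vein) exposed to compound for 24 h. ELISA detection of Eotaxin-3.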
Read-out in experiment [16]: Monocyte Chemoattractant Protein-1 (MCP1), CCL2 (gene 6347)
In words: BSK_4H_MCP1: BioMAP Diversity Plus: 4H Assay for Monocyte Chemoattractant Protein-1 (MCP1) Biomarker Activity (AID 2283018). Conditions: primary human endothelial cells (HUVEC); actives raise or lower the signal. In outline:
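ELISA read-out of MCP-1 from human vascular endothelial primary cells taken at 24 hours after compound exposure. Activity was fitted in both directions relative to DMSO, which served as negative control.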

The target in experiment [17] is human RAR-related Orphan Receptor gamma (RORg), RORC (gene 6097) (UniProt P51449). Nature of the experiment: ATG_RORg_TRANS: Attagene TRANS-FACTORIAL HepG2 Assay for human RAR-related Orphan Receptor gamma (RORg) (AID 2283011; active = hit-call score of the fitted dose curve at least 0.9, where 1 is the maximum). An outline of the steps: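 Activity is scored as increase in GAL4-UAS reporter mRNA over DMSO, detected by fluorescent RT-PCR and capillary electrophoresis in HepG2 cells transiently expressing a RORg-Gal4 chimera, 24 h after dosing.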
Sequence of human RAR-related Orphan Receptor gamma (RORg), RORC (gene 6097) (P51449 whole entry, looked up, the tested form may be a part): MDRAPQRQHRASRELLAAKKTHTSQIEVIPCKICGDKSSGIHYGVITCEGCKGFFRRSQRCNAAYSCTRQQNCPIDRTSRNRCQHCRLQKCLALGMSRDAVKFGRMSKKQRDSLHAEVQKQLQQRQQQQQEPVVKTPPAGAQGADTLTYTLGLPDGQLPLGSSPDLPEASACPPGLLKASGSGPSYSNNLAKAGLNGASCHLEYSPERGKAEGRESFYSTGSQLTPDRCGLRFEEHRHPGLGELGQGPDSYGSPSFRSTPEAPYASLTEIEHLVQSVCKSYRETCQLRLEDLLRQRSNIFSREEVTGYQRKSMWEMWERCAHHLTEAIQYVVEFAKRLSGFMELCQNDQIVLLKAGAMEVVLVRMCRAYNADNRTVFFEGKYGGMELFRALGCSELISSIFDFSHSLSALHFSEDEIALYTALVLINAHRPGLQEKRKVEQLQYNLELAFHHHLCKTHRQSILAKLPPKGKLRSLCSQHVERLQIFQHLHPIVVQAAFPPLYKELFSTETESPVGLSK

Read-out in experiment [18]: Human Leukocyte Antigen - DR isotype (HLADR), HLA-DRA (gene 3122)
In words: BSK_3C_HLADR: BioMAP Diversity Plus: 3C Assay for Human Leukocyte Antigen - DR isotype (HLADR) Biomarker Activity (AID 2283019).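 Note: ELISA of cell-surface HLA-DR on HUVEC 24 h after dosing.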 Conditions: primary human endothelial cells (HUVEC); actives raise or lower the signal. In outline:
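Endothelial cells from human umbilical vein are treated with test chemical; after 24 h, HLA-DR levels are measured by ELISA. Data are fitted in both directions using DMSO as the baseline.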

Experiment [19] has as its target human Retinoic Acid Receptor beta (RARb), RARB (gene 5915) (UniProt P10826). Nature of the experiment: ATG_RARb_TRANS: Attagene TRANS-FACTORIAL HepG2 Assay for human Retinoic Acid Receptor beta (AID 2283004; active = hit-call score of the fitted dose curve at least 0.9, where 1 is the maximum). In outline:
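HepG2, transient MRTU transfection, NR–Gal4 chimera, 24 h treatment; RT-PCR plus CE fluorescence detection of reporter mRNA; gain of signal vs DMSO.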

The target of experiment [20] is human Thyroid Receptor alpha (THRa1), THRA (gene 7067) (UniProt P10827). Nature of the experiment: ATG_THRa1_TRANS: Attagene TRANS-FACTORIAL HepG2 Assay for human Thyroid Receptor alpha (THRa1) (AID 2283014; active = hit-call score of the fitted dose curve at least 0.9, where 1 is the maximum). In outline: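 First, HepG2 cells receive multiple GAL4-UAS reporter units and the chimeric receptor. They are then dosed for 24 h, after which RNA is reverse-transcribed, amplified, labelled, HpaI-cut and sized by capillary electrophoresis; gain relative to DMSO is scored.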

Sequence of human Peroxisome Proliferator-activated Receptor alpha (PPARa), PPARA (gene 5465) (Q07869 whole entry, looked up, the tested form may be a part): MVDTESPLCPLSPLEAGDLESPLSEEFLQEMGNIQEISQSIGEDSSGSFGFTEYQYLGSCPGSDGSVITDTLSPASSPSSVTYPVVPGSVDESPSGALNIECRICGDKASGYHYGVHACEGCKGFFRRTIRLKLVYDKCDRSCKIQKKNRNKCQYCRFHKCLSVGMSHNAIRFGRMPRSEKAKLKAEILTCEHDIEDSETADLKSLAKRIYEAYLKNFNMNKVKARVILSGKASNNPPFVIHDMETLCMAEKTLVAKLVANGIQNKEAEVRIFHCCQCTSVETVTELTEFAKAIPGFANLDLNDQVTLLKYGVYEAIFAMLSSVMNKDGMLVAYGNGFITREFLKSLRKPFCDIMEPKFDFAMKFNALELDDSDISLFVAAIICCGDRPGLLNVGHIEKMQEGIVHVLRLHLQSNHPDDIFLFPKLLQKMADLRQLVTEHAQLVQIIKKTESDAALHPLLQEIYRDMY
Sequence of human Retinoid X Receptor beta (RXRb), RXRB (gene 6257) (P28702 whole entry, looked up, the tested form may be a part): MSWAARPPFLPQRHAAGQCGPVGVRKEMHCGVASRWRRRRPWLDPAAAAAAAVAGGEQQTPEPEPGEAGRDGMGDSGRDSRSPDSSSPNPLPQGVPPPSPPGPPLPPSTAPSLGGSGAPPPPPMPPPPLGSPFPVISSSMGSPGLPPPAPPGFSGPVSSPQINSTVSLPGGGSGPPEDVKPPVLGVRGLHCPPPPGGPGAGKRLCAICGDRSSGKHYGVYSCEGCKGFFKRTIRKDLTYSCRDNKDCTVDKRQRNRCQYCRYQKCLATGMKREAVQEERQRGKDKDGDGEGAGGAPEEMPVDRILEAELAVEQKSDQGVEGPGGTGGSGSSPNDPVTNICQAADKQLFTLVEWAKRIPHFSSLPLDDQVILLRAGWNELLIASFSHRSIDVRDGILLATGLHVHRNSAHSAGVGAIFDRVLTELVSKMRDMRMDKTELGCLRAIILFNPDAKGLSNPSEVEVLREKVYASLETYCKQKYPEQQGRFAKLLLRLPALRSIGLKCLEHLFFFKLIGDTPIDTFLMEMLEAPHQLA
Sequence of Retinoic acid receptor RXR-alpha (Homo sapiens) (P19793 whole entry, looked up, the tested form may be a part): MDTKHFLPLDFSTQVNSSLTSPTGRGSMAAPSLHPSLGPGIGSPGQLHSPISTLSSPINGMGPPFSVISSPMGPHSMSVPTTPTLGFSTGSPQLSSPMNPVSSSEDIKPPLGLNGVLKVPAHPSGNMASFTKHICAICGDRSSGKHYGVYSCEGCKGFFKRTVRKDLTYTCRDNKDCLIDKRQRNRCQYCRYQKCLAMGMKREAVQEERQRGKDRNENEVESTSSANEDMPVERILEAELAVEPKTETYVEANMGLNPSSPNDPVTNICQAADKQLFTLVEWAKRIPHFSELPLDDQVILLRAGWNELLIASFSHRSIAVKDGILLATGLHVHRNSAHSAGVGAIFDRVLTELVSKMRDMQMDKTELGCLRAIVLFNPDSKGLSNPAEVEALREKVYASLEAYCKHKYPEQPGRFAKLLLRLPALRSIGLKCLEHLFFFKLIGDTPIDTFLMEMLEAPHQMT
Sequence of E-selectin (Homo sapiens) (P16581 whole entry, looked up): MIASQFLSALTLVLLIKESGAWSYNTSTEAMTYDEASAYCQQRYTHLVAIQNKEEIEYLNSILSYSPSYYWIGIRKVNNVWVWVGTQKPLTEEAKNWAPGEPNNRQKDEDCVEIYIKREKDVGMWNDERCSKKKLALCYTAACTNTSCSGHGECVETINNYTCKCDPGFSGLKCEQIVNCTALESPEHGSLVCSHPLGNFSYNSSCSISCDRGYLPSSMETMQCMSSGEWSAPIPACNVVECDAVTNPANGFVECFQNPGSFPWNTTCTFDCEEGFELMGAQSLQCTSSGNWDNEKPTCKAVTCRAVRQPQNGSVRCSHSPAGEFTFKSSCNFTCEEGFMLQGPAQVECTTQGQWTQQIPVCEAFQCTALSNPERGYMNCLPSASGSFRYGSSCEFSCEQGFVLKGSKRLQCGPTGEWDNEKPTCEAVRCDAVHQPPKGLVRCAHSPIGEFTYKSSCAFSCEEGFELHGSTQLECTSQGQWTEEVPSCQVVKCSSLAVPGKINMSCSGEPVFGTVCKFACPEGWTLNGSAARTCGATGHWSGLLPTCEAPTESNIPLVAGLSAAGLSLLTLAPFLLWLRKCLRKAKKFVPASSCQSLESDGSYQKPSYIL
Sequence of Nuclear receptor subfamily 1 group I member 2 (Homo sapiens) (O75469 whole entry, looked up, the tested form may be a part): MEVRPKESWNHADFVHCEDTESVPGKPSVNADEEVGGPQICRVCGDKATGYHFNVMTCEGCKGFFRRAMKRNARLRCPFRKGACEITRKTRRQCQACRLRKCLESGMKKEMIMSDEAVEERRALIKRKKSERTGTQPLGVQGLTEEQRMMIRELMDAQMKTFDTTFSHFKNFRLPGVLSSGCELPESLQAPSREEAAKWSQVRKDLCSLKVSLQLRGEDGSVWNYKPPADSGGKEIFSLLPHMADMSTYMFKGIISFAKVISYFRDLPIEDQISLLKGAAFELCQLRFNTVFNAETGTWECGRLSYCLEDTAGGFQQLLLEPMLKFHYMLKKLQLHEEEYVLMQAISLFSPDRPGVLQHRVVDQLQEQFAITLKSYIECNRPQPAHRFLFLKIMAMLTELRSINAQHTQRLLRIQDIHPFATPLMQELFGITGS
Sequence of Peroxisome proliferator-activated receptor gamma (Homo sapiens) (P37231 whole entry, looked up): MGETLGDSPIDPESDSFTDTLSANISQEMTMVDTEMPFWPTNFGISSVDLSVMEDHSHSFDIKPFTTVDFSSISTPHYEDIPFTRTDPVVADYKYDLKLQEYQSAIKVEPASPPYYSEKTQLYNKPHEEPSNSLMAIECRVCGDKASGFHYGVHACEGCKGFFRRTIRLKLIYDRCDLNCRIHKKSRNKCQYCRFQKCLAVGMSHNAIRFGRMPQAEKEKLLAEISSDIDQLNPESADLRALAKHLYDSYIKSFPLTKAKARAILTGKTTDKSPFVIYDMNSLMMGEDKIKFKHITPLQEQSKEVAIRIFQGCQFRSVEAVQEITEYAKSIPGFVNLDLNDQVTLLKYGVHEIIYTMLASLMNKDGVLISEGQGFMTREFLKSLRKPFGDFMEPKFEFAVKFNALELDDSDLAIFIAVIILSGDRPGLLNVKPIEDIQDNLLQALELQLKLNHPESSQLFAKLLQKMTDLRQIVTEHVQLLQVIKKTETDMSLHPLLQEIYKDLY

For the compound `Oc1ccc2c(c1)OC[C@@H](N1CCC(O)(c3ccc(F)cc3)CC1)[C@H]2O`, the outcome in experiment [1], in [2], in experiment [3], in experiment [4], in experiment [5] and in experiment [8] was inactive. The result in experiment [9], in [10], in [11], in [12], in [13] and in experiment [14] was inactive. Also, the half-maximal activity concentration (AC50) (commonly the concentration at which the activity in the assay is half-maximal) was 16.5 µM (active) in [6] and 13.6 µM (active) in [7].

As to `CCc1c(C(=O)NN2CCCCC2)nn(-c2ccc(Cl)cc2Cl)c1-c1ccc(Br)cc1`, the AC50 in [15] is 8.48 µM (active); in experiment [5], 6.79 µM (active); in [6], 0.0976 µM (active); in experiment [13], 7.54 µM (active); in experiment [16], 5.41 µM (active); in experiment [14], 7.69 µM (active). Further, the result in [2], in experiment [3], in [7], in [9], in experiment [11] and in experiment [12] was inactive.

In the case of `O=C(O)CCCCC(=O)O`, the result in experiment [15], in [3], in experiment [5], in experiment [17], in [9] and in [10] was inactive. Further, the result in experiment [11], in [12], in experiment [13], in experiment [16] and in [18] was inactive.

Turning to `NCCO`, the result in experiment [15], in experiment [3], in experiment [19], in experiment [4], in experiment [5] and in experiment [8] was inactive. Besides, the compound was called inactive in experiment [9], in experiment [10], in experiment [11], in experiment [12], in experiment [13] and in [16]. The outcome in [18] and in experiment [14] was inactive.

`Clc1cc(Cl)c(Cl)cc1Cl`: the call in experiment [1], in experiment [2], in [3], in [5], in experiment [7] and in [8] was inactive. Also, the compound was called inactive in [9], in experiment [11], in [12], in experiment [13] and in experiment [16].

In the case of `Nc1ccc2c(c1)C(=O)c1ccccc1C2=O`, the result in experiment [15], in [3], in [19], in experiment [5], in experiment [7] and in experiment [17] was inactive. The compound was called inactive in [9], in experiment [10], in [20], in experiment [11], in experiment [12] and in experiment [13]. For the same compound, the result in [16] and in experiment [18] was inactive. Also, the AC50 in experiment [6] is 21 µM (active).

For the compound `CCCCCCCC=O`, the compound was called inactive in experiment [1], in experiment [2], in experiment [3], in [5], in experiment [7] and in experiment [10]. Further, the outcome in [11], in experiment [12], in [13], in experiment [16] and in experiment [14] was inactive. Further, in experiment [6], the half-maximal activity concentration (AC50) is 100 µM (active).
